The panel holds about 83,000 compounds, 20% with a hit somewhere; the sample as a whole holds those more often.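 Assay: single dose, 48 h. Readout: percent growth (0 = no net growth; negative = cell death). Active: <10.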 A number with no mark means an inactive call. The source made the active and inactive calls.
The compounds below were run on CAKI-1 renal (assay: NCI-60 one-dose screen, 48 h (100 = growth as untreated, 0 = no growth, -100 = all killed)). Details: 10 µM unless noted.
Cc1nc2ccc(Cl)cc2n1C gave a growth of 101%.
C=C1CC[C@@H]2[C@@](C)(CCC[C@]2(C)C(=O)O)[C@@H]1CC[C@H](CO)CCO showed a growth of 101%.
For Fc1c[c-]c(-c2ccccn2)c(F)c1.Fc1c[c-]c(-c2ccccn2)c(F)c1.[Cl][Pt+].[Cl][Pt+].c1ccc([PH+](C[PH+](c2ccccc2)c2ccccc2)c2ccccc2)cc1, the growth was 41.4%.
For O=C(NCc1cccnc1)c1ccc([N+](=O)[O-])o1, the growth was -3.61% (active).
For COc1ccc(NS(=O)(=O)c2ccc(-c3cnc(C4CC4)o3)cc2)cc1, the growth was 48.3%.
NC1=NC(c2ccccc2OS(=O)(=O)c2ccc(Br)cc2)n2c(nc3ccccc32)N1 (configuration not stated) was tested, and the growth was 104%.
O=C(Nc1ccccc1)Oc1cccc2cccnc12 gave a growth of 93.9%.
For CCC12CCC3c4ccc(O)cc4CCC3C1CC(O)C2O (configuration not stated), the growth was 59.4%.
Compound Cc1ccc(S(=O)(=O)N2CCc3ccc(O)c4c3C2Cc2ccc3c(c2-4)OCO3)cc1 (configuration not stated) has a growth of 32%.
COC(=O)c1c2c(c(C)[n+]([O-])c1C)C(=O)C=C(NCc1cccc(OC)c1)C2=O was tested, and the growth was -32.6% (active).
With O=C(c1cnn2c1NC(c1ccc(F)cc1)C2)N1CCCCC1 (configuration not stated) the growth was 93.4%.
O=C1NC(=O)C2(CCCC2C(=O)O)N1 (configuration not stated) was tested, and the growth was 102%.
With CON=C1C[C@]2(C[C@@H]3C[C@@H](C/C=C(\C)C[C@@H](C)/C=C/C=C4\CO[C@@H]5[C@H](O)C(C)=C[C@@H](C(=O)O3)[C@]45O)O2)O[C@H](/C(C)=C/C(C)C)[C@H]1C the growth was 44.8%.
COc1cc(/C=C/C(=O)C(=Cc2ccc(F)c(F)c2)C(=O)/C=C/c2ccc(O)c(OC)c2)ccc1O showed a growth of 95.6%.
For CCOC(=O)c1[nH]c2cc(Cl)ccc2c1[C@@H](C(=O)NC(C)(C)C)N(CC)C(=O)CCCCC#Cc1cccc2c1CN(C1CCC(=O)NC1=O)C2=O (some centres not stated), the growth was 7.95% (active).
O=C1/C(=C/c2ccccc2F)CNC/C1=C\c1ccccc1F was tested, and the growth was -52.5% (active).
With COc1cc(C2C3=C(COC3=O)N(CCO)c3cc4c(cc32)OCO4)cc(OC)c1O (configuration not stated) the growth was 60.4%.
CCCCCCCC/C=C\CCCCCCCCOc1cccc(CC(=O)NCC[N+]2(C)CCOCC2)c1 was tested, and the growth was 70.1%.
COc1ccccc1CNCCCCCCCCCCCCN1C(=O)c2ccc3c4c(ccc(c24)C1=O)C(=O)N(CCCCCCCCCCCCNCc1ccccc1OC)C3=O gave a growth of 102%.
With CC(C)NCC(O)COc1ccc(CCOCC2CC2)cc1 (configuration not stated) the growth was 99.3%.
With Clc1ccc(C2=NN(c3ccccc3)[C@H](c3cn(-c4ccccc4)nc3-c3ccccc3)C2)cc1 the growth was 99.9%.

These compounds were tested on A498 renal in the same assay as above. Details: 10 µM unless noted.
CC(C)OC1=C(Cl)C(=O)c2ccccc2C1=O showed a growth of 112%.
For CS(=O)(=O)Nc1cccc(C(=O)NCc2ccc(N3CCOCC3)cc2)c1, the growth was 94%.
With COc1ccc(S(=O)(=O)ON=C2C=C(C)C(=O)C(C)=C2)cc1 the growth was 98.4%.
In the case of CCOC(=O)c1c(Cl)c2c(n1Cc1cc(OC)cc(OC)c1)-c1oncc1CCC2, the growth was -13% (active).
With NC(=S)N/N=C1\c2ccccc2-c2c(F)c(F)c(F)c(F)c21 the growth was 105%.
COCCOC1=C(Cl)C(=O)c2ccccc2C1=O showed a growth of 67.6%.
With O=C1C(OCCOc2ccccc2)=C(OCCOc2ccccc2)C(=O)c2ccccc21 the growth was 94.7%.
N#Cc1c(O)c2c(c(O)c1C#N)C(=O)c1ccccc1C2=O gave a growth of 81.9%.
For COc1cc(/C=C/C(=O)CC(=O)/C=C/c2cc(Br)c(OC)c(OC)c2)cc(Br)c1OC, the growth was 98.4%.
In the case of CCN1CCN(c2ccc(Nc3ncc4ccc5ncn(C(C)C)c5c4n3)nc2)CC1, the growth was -61.5% (active).
In the case of Nc1nc2c(s1)CCc1c-2c(Br)n(Cc2ccccc2)c1Br, the growth was 91.5%.
In the case of O=c1onc(-c2ccccc2)c2ccccc12, the growth was 83.1%.
In the case of COc1ccc(-c2nn(-c3ccc(NC(=O)c4ccc(Cl)c(Cl)c4)cc3)cc2-c2ccncc2)cc1Cl, the growth was -0.135% (active).
COc1cccc(OC)c1OC(=O)c1ccccc1 gave a growth of 85.6%.
For C=C[C@H]1C[C@@H]2C[C@@H]3[C@H]4C/C=C\C(=O)NCCCC5NC(=O)C(=C(O)/C=C/[C@@H]4CC(=O)[C@H]3[C@@H]2[C@H]1C)C5=O (some centres not stated), the growth was -93.5% (active).
Compound Cc1nc2ccc(Cl)cc2n1C has a growth of 95.5%.
C=C1CC[C@@H]2[C@@](C)(CCC[C@]2(C)C(=O)O)[C@@H]1CC[C@H](CO)CCO showed a growth of 107%.
With Fc1c[c-]c(-c2ccccn2)c(F)c1.Fc1c[c-]c(-c2ccccn2)c(F)c1.[Cl][Pt+].[Cl][Pt+].c1ccc([PH+](C[PH+](c2ccccc2)c2ccccc2)c2ccccc2)cc1 the growth was 21.6%.
With O=C(NCc1cccnc1)c1ccc([N+](=O)[O-])o1 the growth was 9.84% (active).
For NC1=NC(c2ccccc2OS(=O)(=O)c2ccc(Br)cc2)n2c(nc3ccccc32)N1 (configuration not stated), the growth was 101%.
O=C(Nc1ccccc1)Oc1cccc2cccnc12 showed a growth of 119%.
With CCC12CCC3c4ccc(O)cc4CCC3C1CC(O)C2O (configuration not stated) the growth was 67.1%.
For Cc1ccc(S(=O)(=O)N2CCc3ccc(O)c4c3C2Cc2ccc3c(c2-4)OCO3)cc1 (configuration not stated), the growth was 35.6%.
For O=C1NC(=O)C2(CCCC2C(=O)O)N1 (configuration not stated), the growth was 115%.
CON=C1C[C@]2(C[C@@H]3C[C@@H](C/C=C(\C)C[C@@H](C)/C=C/C=C4\CO[C@@H]5[C@H](O)C(C)=C[C@@H](C(=O)O3)[C@]45O)O2)O[C@H](/C(C)=C/C(C)C)[C@H]1C showed a growth of 38.3%.
With COc1cc(/C=C/C(=O)C(=Cc2ccc(F)c(F)c2)C(=O)/C=C/c2ccc(O)c(OC)c2)ccc1O the growth was 116%.
In the case of O=C1/C(=C/c2ccccc2F)CNC/C1=C\c1ccccc1F, the growth was -38.8% (active).
For COc1cc(C2C3=C(COC3=O)N(CCO)c3cc4c(cc32)OCO4)cc(OC)c1O (configuration not stated), the growth was -2.62% (active).
With COc1ccccc1CNCCCCCCCCCCCCN1C(=O)c2ccc3c4c(ccc(c24)C1=O)C(=O)N(CCCCCCCCCCCCNCc1ccccc1OC)C3=O the growth was -60.4% (active).
Work on CC(C)NCC(O)COc1ccc(CCOCC2CC2)cc1 (configuration not stated) yielded a growth of 90.7%.
Clc1ccc(C2=NN(c3ccccc3)[C@H](c3cn(-c4ccccc4)nc3-c3ccccc3)C2)cc1 showed a growth of 109%.
